Reference: the supplement of paper PMC8728848
About 410 targets per protein were measured; listed, in parts, are those with the strongest signals and a random draw of the rest.

Columns and labels:
Assay in all cases: glycan array binding signal (z-score within array); higher = stronger binding
Conditions in all cases: glycan notation: IUPAC condensed, linker removed
Fuc(a1-2)Gal(b1-3)GalNAc = target: Fuc(a1-2)Gal(b1-3)GalNAc
Method in brief: (§1)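 Glycan array binding is given as a within-array Z-score, which can be read as non-binding when negative. The arrays, 3228 of them, came from the Consortium for Functional Glycomics database and were retained only where the protein sequence was available. Z-scores were averaged across arrays of the same protein sequence at different concentrations or buffers and across linkers.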

[1] = target: Fuc(a1-2)Gal(b1-3)GalNAc(b1-4)[Neu5Ac(a2-3)]Gal(b1-4)Glc
Method in brief: as §1

[2] = target: Fuc(a1-2)Gal(b1-3)GlcNAc(b1-3)[Neu5Ac(a2-6)Gal(b1-4)GlcNAc(b1-6)]Gal(b1-4)Glc
Method in brief: as §1

[3] = target: Fuc(a1-2)Gal(b1-3)GlcNAc6S
Method in brief: as §1

[4] = target: Fuc(a1-2)Gal(b1-3)[Fuc(a1-4)]GlcNAc
Method in brief: as §1

[5] = target: Fuc(a1-2)Gal(b1-3)[Fuc(a1-4)]GlcNAc(b1-2)Man(a1-3)[Fuc(a1-2)Gal(b1-3)[Fuc(a1-4)]GlcNAc(b1-2)Man(a1-3)]Man(b1-4)GlcNAc(b1-4)GlcNAc
Method in brief: as §1

Fuc(a1-2)Gal(b1-4)Glc = target: Fuc(a1-2)Gal(b1-4)Glc
Method in brief: as §1

Fuc(a1-2)Gal(b1-4)Glc6S = target: Fuc(a1-2)Gal(b1-4)Glc6S
Method in brief: as §1

[6] = target: Fuc(a1-2)Gal(b1-4)GlcNAc(b1-2)Man
Method in brief: as §1

[7] = target: Fuc(a1-2)Gal(b1-4)[Fuc(a1-3)]GlcNAc
Method in brief: as §1

[8] = target: Fuc(a1-2)[Gal(a1-3)]Gal(b1-4)[Fuc(a1-3)]Glc
Method in brief: as §1

[9] = target: Fuc(a1-2)[Gal(a1-3)]Gal(b1-4)[Fuc(a1-3)]GlcNAc
Method in brief: as §1

[10] = target: Fuc(a1-2)[GalNAc(a1-3)]Gal(b1-3)GlcNAc
Method in brief: as §1

[11] = target: Fuc(a1-2)[GalNAc(a1-3)]Gal(b1-3)GlcNAc(b1-2)Man(a1-3)[Fuc(a1-2)[GalNAc(a1-3)]Gal(b1-3)GlcNAc(b1-2)Man(a1-6)]Man(b1-4)GlcNAc(b1-4)GlcNAc
Method in brief: as §1

[12] = target: Fuc(a1-3)[Gal(b1-4)]GlcNAc(b1-3)GalNAc
Method in brief: as §1

[13] = target: Fuc(a1-3)[Gal3S(b1-4)]GlcNAc
Method in brief: as §1

[14] = target: Fuc(a1-3)[GalNAc(b1-4)]GlcNAc
Method in brief: as §1

[15] = target: Gal(a1-4)Gal(b1-3)GlcNAc(b1-2)Man(a1-3)[Gal(a1-4)Gal(b1-3)GlcNAc(b1-2)Man(a1-6)]Man(b1-4)GlcNAc(b1-4)GlcNAc
Method in brief: as §1

Gal(a1-4)GlcNAc = target: Gal(a1-4)GlcNAc
Method in brief: as §1

Gal(b1-3)Gal = target: Gal(b1-3)Gal
Method in brief: as §1

Gal(b1-3)GalNAc = target: Gal(b1-3)GalNAc
Method in brief: as §1

[16] = target: Gal(b1-3)GlcNAc(b1-2)Man(a1-3)[GlcNAc(b1-4)][Gal(b1-3)GlcNAc(b1-2)Man(a1-6)]Man(b1-4)GlcNAc(b1-4)GlcNAc
Method in brief: as §1

[17] = target: Gal(b1-3)GlcNAc(b1-3)Gal(b1-4)GlcNAc(b1-3)Gal(b1-4)GlcNAc(b1-2)[Gal(b1-3)GlcNAc(b1-3)Gal(b1-4)GlcNAc(b1-3)Gal(b1-4)GlcNAc(b1-6)]Man(a1-6)[Gal(b1-3)GlcNAc(b1-3)Gal(b1-4)GlcNAc(b1-3)Gal(b1-4)GlcNAc(b1-2)Man(a1-3)]Man(b1-4)GlcNAc(b1-4)[Fuc(a1-6)]GlcNAc
Method in brief: as §1

[18] = target: Gal(b1-3)GlcNAc(b1-3)GalNAc
Method in brief: as §1

[19] = target: Gal(b1-3)[Neu5Ac(a2-6)]GalNAc
Method in brief: as §1

Gal(b1-4)Gal = target: Gal(b1-4)Gal
Method in brief: as §1

[20] = target: Gal(b1-4)GlcNAc(b1-2)Man(a1-3)[Gal(b1-4)GlcNAc(b1-2)Man(a1-6)]Man(b1-4)GlcNAc(b1-4)[Fuc(a1-6)]GlcNAc
Method in brief: as §1

[21] = target: Gal(b1-4)GlcNAc(b1-2)Man(a1-3)[Man(a1-6)]Man(b1-4)GlcNAc(b1-4)GlcNAc
Method in brief: as §1

B1: SHCBP1-GST (Homo sapiens), Q8NEM2 (protein)
chain: MADGSLTGGGLEAAAMAPERMGWAVEQELASLEKGLFQDEDSCSDCSYRDKPGSSLQSFMPEGKTFFPEIFQTNQLLFYERFRAYQDYILADCKASEVQEFTAEFLEKVLEPSGWRAVWHTNVFKVLVEITDVDFAALKAVVRLAEPYLCDSQVSTFTMECMKELLDLKEHRLPLQELWVVFDDSGVFDQTALAIEHVRFFYQNIWRSWDEEEEDEYDYFVRCVEPRLRLHYDILEDRVPSGLIVDYHNLLSQCEESYRKFLNLRSSLSNCNSDSEQENISMVEGLKLYSEMEQLKQKLKLIENPLLRYVFGYQKNSNIQAKGVRSSGQKITHVVSSTMMAGLLRSLLTDRLCQEPGEEEREIQFHSDPLSAINACFEGDTVIVCPGHYVVHGTFSIADSIELEGYGLPDDIVIEKRGKGDTFVDCTGADIKISGIKFVQHDAVEGILIVHRGKTTLENCVLQCETTGVTVRTSAEFLMKNSDLYGAKGAGIEIYPGSQCTLSDNGIHHCKEGILIKDFLDEHYDIPKISMVNNIIHNNEGYGVVLVKPTIFSDLQENAEDGTEENKALKIQTSGEPDVAERVDLEELIECATGKMELCARTDPSEQVEGNCEIVNELIAASTQKGQIKKKRLSELGITQADDNLMSQEMFVGIVGNQFKWNGKGSFGTFLF
- glycan array binding signal (z-score) (Fuc(a1-2)Gal(b1-3)GalNAc): -0.317
- glycan array binding signal (z-score) [1]: -0.821
- glycan array binding signal (z-score) [2]: -0.751
- glycan array binding signal (z-score) [3]: -0.806
- glycan array binding signal (z-score) [4]: 0.085
- glycan array binding signal (z-score) [5]: 0.999
- glycan array binding signal (z-score) (Fuc(a1-2)Gal(b1-4)Glc): -0.192
- glycan array binding signal (z-score) (Fuc(a1-2)Gal(b1-4)Glc6S): -0.251
- glycan array binding signal (z-score) [6]: -0.583
- glycan array binding signal (z-score) [7]: -0.113
- glycan array binding signal (z-score) [8]: -0.299
- glycan array binding signal (z-score) [9]: 0.298
- glycan array binding signal (z-score) [10]: -0.199
- glycan array binding signal (z-score) [11]: -0.355
- glycan array binding signal (z-score) [12]: 2.35
- glycan array binding signal (z-score) [13]: -0.161
- glycan array binding signal (z-score) [14]: 0.35
- glycan array binding signal (z-score) [15]: 4.1
- glycan array binding signal (z-score) (Gal(a1-4)GlcNAc): -0.477
- glycan array binding signal (z-score) (Gal(b1-3)Gal): 0.702
- glycan array binding signal (z-score) (Gal(b1-3)GalNAc): -0.251
- glycan array binding signal (z-score) [16]: 2.98
- glycan array binding signal (z-score) [17]: 3.45
- glycan array binding signal (z-score) [18]: 0.539
- glycan array binding signal (z-score) [19]: -1.01
- glycan array binding signal (z-score) (Gal(b1-4)Gal): -0.879
- glycan array binding signal (z-score) [20]: 0.409
- glycan array binding signal (z-score) [21]: 0.6
